Laboratory results: the supplement of paper PMC3334620
In all, about 33,000 sequences were measured (“E-score (-0.5 to 0.5)”: median about -0.035, highest 2% from about 0.35 on). The sample as a whole holds a higher share of the highest values than the screen did.

target: T1, Pdr3 (UniProt P33200); test: PBM E-score (8-mer binding enrichment) (E-score (-0.5 to 0.5)); higher = stronger / more preferred TF binding; details: protein concentration: 200 nM; construct: GST-full length
T1 sequence: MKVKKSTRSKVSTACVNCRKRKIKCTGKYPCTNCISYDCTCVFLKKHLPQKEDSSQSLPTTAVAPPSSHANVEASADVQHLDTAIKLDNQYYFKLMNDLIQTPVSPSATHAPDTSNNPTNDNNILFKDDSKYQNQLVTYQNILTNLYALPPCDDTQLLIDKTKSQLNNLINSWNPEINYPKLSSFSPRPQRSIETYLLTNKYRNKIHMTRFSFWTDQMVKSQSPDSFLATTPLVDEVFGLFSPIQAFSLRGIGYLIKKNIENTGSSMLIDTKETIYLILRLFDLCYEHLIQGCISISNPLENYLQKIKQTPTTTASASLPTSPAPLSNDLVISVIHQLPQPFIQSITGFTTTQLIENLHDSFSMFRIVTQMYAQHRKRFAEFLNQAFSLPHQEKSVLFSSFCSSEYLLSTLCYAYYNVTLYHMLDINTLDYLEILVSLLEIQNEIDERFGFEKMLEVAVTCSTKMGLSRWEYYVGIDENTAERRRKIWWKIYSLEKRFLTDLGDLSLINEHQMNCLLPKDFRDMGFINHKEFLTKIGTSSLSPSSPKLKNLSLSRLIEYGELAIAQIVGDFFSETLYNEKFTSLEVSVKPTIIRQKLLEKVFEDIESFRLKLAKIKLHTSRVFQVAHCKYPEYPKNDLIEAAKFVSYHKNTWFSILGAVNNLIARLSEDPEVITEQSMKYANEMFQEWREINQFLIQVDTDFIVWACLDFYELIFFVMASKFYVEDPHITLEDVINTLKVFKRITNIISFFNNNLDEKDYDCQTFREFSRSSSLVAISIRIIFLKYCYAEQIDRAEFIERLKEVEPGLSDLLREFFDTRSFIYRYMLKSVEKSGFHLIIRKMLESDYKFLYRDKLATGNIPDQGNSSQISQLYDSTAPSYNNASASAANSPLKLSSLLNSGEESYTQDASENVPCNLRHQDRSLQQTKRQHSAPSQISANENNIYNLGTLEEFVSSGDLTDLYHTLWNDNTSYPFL
In short: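 Masliner-normalised scans of fluorescent anti-GST signal were the basis for scoring. That signal came from GST-tagged yeast transcription factors applied at about 100-200 nM to double-stranded universal all-10-mer Agilent arrays on fresh or once-stripped slides. Each ungapped eight-base word, pooled with its reverse complement, received an E-score from the Universal PBM Analysis Suite.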

Row | Sequence | PBM E-score
1 | AGCACTTA | -0.102
2 | ATAGAAAG | -0.0611
3 | AGAGTATA | -0.259
4 | ACATCCGT | 0.216
5 | AGGAACAG | -0.195
6 | CCGGATAC | 0.351
7 | ACGATTTC | 0.051
8 | GTCCCGGA | 0.394
9 | ATTGTTCG | 0.194
10 | AACGGAAG | 0.423
11 | CGGGAAAA | 0.221
12 | GGGATCCC | 0.374
13 | GCGATTCC | 0.34
14 | ATGGACAC | 0.0372
15 | ACCGGATG | 0.249
16 | CTGAATGC | -0.0711
17 | ACCGGAAG | 0.42
18 | CCGGAGCG | 0.37
19 | ATGTCTAG | -0.064
20 | AGATCCAG | 0.112
21 | GCGGACCA | 0.366
22 | AGGATAAC | -0.212

Row | Sequence | PBM E-score
23 | AGGCAACG | 0.00606
24 | ACGGGGCG | 0.183
25 | AATTCCGG | 0.449
26 | ACCGGATA | 0.151
27 | CTCCGTGC | 0.263
28 | CACGGAAC | 0.483
29 | ATTTCCTG | 0.0852
30 | GCCATTAC | 0.137
31 | CTACGGAG | 0.246
32 | ATTCCGGG | 0.458
33 | GCCCGGGA | 0.393
34 | CATGGGAG | -0.124
35 | ATCGGAGG | 0.0523
36 | CCCTGAGA | -0.165
37 | CCCGGCCG | 0.357
38 | CTCTTTCC | 0.141
39 | CACTCCTA | -0.112
40 | CCAACGGA | 0.362
41 | ATTTTCCA | 0.122
42 | ACGTCGGA | 0.175
43 | CCTAGAAG | -0.146
44 | ATCTGCTA | -0.241

Row | Sequence | PBM E-score
45 | CTCCGGGA | 0.399
46 | GATCTACC | 0.00285
47 | CGGATTCA | 0.179
48 | AGTCCGCA | 0.203
49 | AGTTCCTA | 0.0135
50 | CAGTTTCC | 0.253
51 | ATGACCAA | -0.0317
52 | AATTTCCT | 0.0149
53 | ATTACACA | -0.0105
54 | CTTTCCTC | -0.162
55 | TAACGGTA | 0.0452
56 | CGTGCGGA | 0.177
57 | CGCAGATC | -0.0483
58 | ATCGACCA | -0.176
59 | TCGGAGAA | 0.225
60 | GGGAACCC | 0.133
61 | CAGTGAGG | -0.309
62 | ACATCCGG | 0.378
63 | ACGCGGTC | 0.181
64 | ATCCGCCG | 0.387
65 | CAGAAGGC | 0.0006
66 | ATCGTTAA | 0.00324

Row | Sequence | PBM E-score
67 | CACCCGAG | 0.204
68 | CGCTCGGA | 0.359
69 | CGCTTTGC | 0.0905
70 | CCTACTCC | -0.0705
71 | CGGGGTAA | 0.267
72 | CTTTCCGC | 0.384
73 | AGATGGAG | -0.127
74 | GGCGGAAA | 0.361
75 | AGGTTCCA | -0.018
76 | GGAGTCAC | -0.0786
77 | ACACAAGC | 0.0653
78 | AGCGGAGA | 0.232
79 | CCGGAAGC | 0.444
80 | AAATCGGA | 0.326
81 | GTGGCCGA | 0.107
82 | CTCGCCCA | -0.0292
83 | CCAGGTTA | -0.0429
84 | CATGCCGG | 0.36
85 | CAAGGATC | -0.0745
86 | CGAGAGCG | 0.0432
87 | CCGCCGGC | 0.401
88 | CCCCACGA | -0.0538

Row | Sequence | PBM E-score
89 | CGCGGCAC | 0.385
90 | GGGGCGTA | -0.114
91 | CCTTTCCC | 0.235
92 | GGGTCCGA | 0.234
93 | AGGCAGGA | -0.149
94 | AAACCATT | -0.226
95 | CTAGGAAC | -0.0409
96 | CGAAGGTA | 0.0358
97 | CGGAATCA | 0.456
98 | TCTCGGCA | 0.217
99 | CAGTTGGA | -0.0903
100 | ACGCTGGG | -0.0598
101 | AAGACAAA | -0.103
102 | CTGAGAAA | -0.236
103 | AAGGAACT | 0.0764
104 | CAAAACCG | 0.00937
105 | CGGAGCAA | 0.338
106 | ATGCTCAC | -0.048
107 | CCCGCCGC | 0.27
108 | GCCGGCAC | 0.392
109 | GAACTAGC | -0.00564
110 | AGTCGACC | 0.0168
